Screens (PubChem)
Shown are actives, neighbours in structure and some others; about 3.8% of the full set was active somewhere.
ATXN viability: cell viability loss in ATXN counter-screen. S2 cells (HEK-293 line with an ATXN2-luciferase reporter) viability, CellTiter-Fluor protease fluorescence, 24 h. Potency, µM (titrated, usually from 56.7 µM), most hits filed as cytotoxic. actives 0.49% (n = 400,000). AID 651635; also: nearly all actives have a fitted effect of over 40% in size
TGFb SMAD3 inh: TGF-b pathway inhibition | HepG2 CAGA-GFP TGF-b/SMAD3 reporter, GFP fluorescence, 18 h; TGF-beta stimulated, 500 pg/mL final | Potency, µM (series often up to 46.1 µM), actives largely listed as inhibitors | actives 1.2% (n = 410,000) | AID 588855; also: nearly all actives have a fitted effect of over 65% in size
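HEPG2 CAGA-GFP, 1000 cells/well; 2 h settle, 37 C; cpd via pin tool; TGF-b 500 pg/mL final; 18 h, 37 C; GFP imaging ex488/em500-530; %Activity normalised to -TGF-b and +DMSO controls; CRC fit, curve class.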
ATXN2 expr inh: ATXN2 expression inhibition; HEK-293 ATXN2-luciferase reporter, luminescence, 24 h; Potency, µM (series often up to 57 µM), usual class: inhibitors; actives 0.72% (n = 360,000); also: nearly all actives have a fitted effect of over 55% in size
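qHTS (up to 57 uM final) was run with 24 h compound exposure of reporter cells at 37 °C. Each well was multiplexed: SteadyGlo luminescence measured ATXN2-luciferase expression after a fluorogenic Gly-Phe-AFC viability readout (25 uM final).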
Nrf2 inh: blocks Nrf2 signaling; A549 ARE-Fluc reporter, luciferase luminescence, 18-24 h; Potency, µM (titrated, usually from 46 µM), usual class: inhibitors; actives 2.1% (n = 360,000); also: nearly all actives have a fitted effect of over 60% in size
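A549 ARE_Fluc cells (5000/well, 5% FBS OPTI-MEM) pre-incubated 2 h, then treated with compounds 18-24 h at 37C/5% CO2 in concentration-response. CellTiter-Fluor viability read first; BugLite luciferase luminescence after 15 min at room temperature gives Nrf2 activity.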
A549 tox: counter-screen for Nrf2 inhibitors: cytotoxicity in A549 cells; Potency, µM (top dose mostly 46 µM), actives largely listed as inhibitors; A549 ARE-Fluc cells, CellTiter-Fluor viability, 18-24 h; AID 504648; actives 0.16% (n = 390,000)
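A549 ARE-Fluc cells in 5% FBS OPTI-MEM, 5000 cells/well, rested 2 h then exposed to compounds in concentration-response for 18-24 h at 37 °C. Viability by CellTiter-Fluor fluorescence (Ex 405/Em 525) after 30 min; luciferase luminescence (BugLite, 15 min, RT) read afterwards.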
HepG2 viability: kills HepG2 cells in TGF-b inhibitor counter-screen. Potency, µM (top dose mostly 46.1 µM), most hits filed as cytotoxic. actives 0.76% (n = 410,000). HepG2 CAGA-GFP viability, ATP luminescence, 18 h. AID 588856
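CellTiter-Glo luminescence gave cytotoxicity after 18 hours at 37 degrees C. The cells were HepG2 CAGA-GFP in 1% FBS DMEM, stimulated with 500 pg/mL TGF-beta after compound addition. %Activity was normalised to no-cell wells (complete cell-killing) and DMSO (no toxicity), and curves were fitted and classified.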
Large screens that a line does not name were inactive; ! = not confirmed by another sample. Calls follow the shape of the dose curve; as a rule, active = well fitted curve in the direction sought with a large enough effect; inconclusive = small, poorly fitted or top-dose-only effect, or another doubt; inactive = no such curve, though single readings can be large; an effect the other way counts as inactive or inconclusive.

O=C(c1ccc(CSc2nc3ccncc3n2Cc2ccccc2)cc1)N1CCCCCC1	ATXN viability inconclusive, TGFb SMAD3 inh inconclusive, Nrf2 inh inconclusive
Cc1ccc(C(=O)NCCC2=CCCCC2)cc1S(=O)(=O)N1CCCCC1	TGFb SMAD3 inh inconclusive, Nrf2 inh 23µM, A549 tox inconclusive
Cc1cccc(N2CCN(C(=O)C(NS(=O)(=O)c3cccs3)c3ccccc3)CC2)c1C (stereo unspecified)	Nrf2 inh 9.2µM
CC(C)C[C@@H](CN1CCC[C@@H]1CN1C(=S)NC[C@@H]1Cc1ccc(O)cc1)N1C[C@H](Cc2ccc(O)cc2)N(CCc2ccccc2)C1=S	ATXN viability 28µM, TGFb SMAD3 inh 13µM (no result: Nrf2 inh, A549 tox)
O=C1NC(CCO)C(=O)NC1CCO (stereo unspecified)	none
CCC(=O)Nc1cccc(-c2ccc(N3CCC(C)CC3)nn2)c1	Nrf2 inh inconclusive (no result: ATXN2 expr inh)
COc1ccc(S(=O)(=O)Nc2cc(OC)cc3cccnc23)cc1	Nrf2 inh inconclusive (no result: ATXN viability, TGFb SMAD3 inh, ATXN2 expr inh, HepG2 viability)
O=C(c1ccc2c(c1)N(Cc1ccc(F)cc1)C(=O)c1ccccc1S2=O)N1CCC(Cc2ccccc2)CC1 (stereo unspecified)	TGFb SMAD3 inh inconclusive, Nrf2 inh 23.1µM
CC1(C)CC(=O)C=C(C(=O)N2CCCC(C(=O)c3cccc(C(F)(F)F)c3)C2)O1 (stereo unspecified)	Nrf2 inh 9.2µM, A549 tox inconclusive
CC(C)(C)c1ccc(C(=O)NCCC(=O)Nc2cc(Cl)ccc2N2CCOCC2)cc1	ATXN viability inconclusive, TGFb SMAD3 inh inconclusive, Nrf2 inh inconclusive (no result: ATXN2 expr inh)
Nc1c(S(=O)(=O)c2ccccc2)c2nc3ccccc3nc2n1Cc1ccco1	Nrf2 inh 26µM, A549 tox inconclusive
Brc1ccccc1-c1nnc(CSc2nncn2-c2ccccc2)o1	none
COC(=O)c1ccc([C@H]2Nc3ccc(S(=O)(=O)Nc4ccc(F)cc4)cc3[C@H]3C=CC[C@H]32)cc1	TGFb SMAD3 inh inconclusive
COc1ccc(-c2sc3ccc(N4CCOCC4)cc3c2C#CCO)cc1	ATXN viability inconclusive, TGFb SMAD3 inh inconclusive, ATXN2 expr inh 28.2µM, Nrf2 inh 16.4µM
Cc1ccc(-c2ccc(CN3C(CC(C)C)C(=O)N(Cc4cn(CCC5OCCO5)nn4)CCS3(=O)=O)cc2)cc1 (stereo unspecified)	ATXN viability 35µM, TGFb SMAD3 inh 22µM, ATXN2 expr inh 25µM, HepG2 viability 11µM (no result: Nrf2 inh, A549 tox)
CC(OC(=O)C1CC1)C(=O)Nc1ncc(Cl)cc1Cl (stereo unspecified)	ATXN viability inconclusive
COc1ccccc1C(=O)Nc1ccc(S(=O)(=O)N2CCOCC2)cc1	none (no result: Nrf2 inh)
CCOC(=O)c1cnc(SCC(=O)Nc2cc(OC)cc(OC)c2)nc1N	ATXN viability inconclusive, Nrf2 inh inconclusive
COc1cc(F)ccc1-c1csc(C(O)(c2ccccc2)C(F)(F)F)n1 (stereo unspecified)	ATXN viability inconclusive, TGFb SMAD3 inh inconclusive, ATXN2 expr inh inconclusive, HepG2 viability 22.4µM (no result: Nrf2 inh, A549 tox)
Cc1ccccc1Cn1c(SCc2ccc(C(=O)NCc3cccs3)cc2)nc2ccncc21	TGFb SMAD3 inh inconclusive
COc1cccc(CC(=O)OCC(=O)NCCc2ccc(F)cc2)c1	none
Cc1ccc2nc3sc(C(=O)N4CCOCC4)c(N)c3cc2c1	ATXN2 expr inh 2.51µM, Nrf2 inh inconclusive
COc1ccc(OC)c(-c2c3cc(O)c(=O)cc-3oc3cc(O)c(O)cc23)c1	ATXN viability 20µM, TGFb SMAD3 inh inconclusive, ATXN2 expr inh inconclusive, A549 tox 21µM
CC1=CC(=O)C=CC1=Nc1ccc(N(C)C)cc1	ATXN viability inconclusive, TGFb SMAD3 inh 25µM, ATXN2 expr inh inconclusive (no result: Nrf2 inh, A549 tox)
Nc1c(-c2ccccc2)c(CSc2nc3ccccc3[nH]2)nn1-c1ccc(Cl)cc1	ATXN viability inconclusive, Nrf2 inh inconclusive, A549 tox inconclusive
O=C(Nc1cccc(S(=O)(=O)N2CCCCCC2)c1)c1ccc(Cl)nc1	Nrf2 inh 20.6µM, A549 tox inconclusive
c1ccc(OCCNc2nc(NCC3CC3)nc3cc(-c4ccccc4)sc23)cc1	ATXN viability 15.8µM, TGFb SMAD3 inh inconclusive, ATXN2 expr inh inconclusive (no result: Nrf2 inh, A549 tox)
O=C(CSc1ccccn1)Nc1nc2ccccc2s1	Nrf2 inh inconclusive
O=C(O)CSCC(=O)Nc1ccc(Cl)cc1C(F)(F)F	none
CCC(CO)NS(=O)(=O)c1cc(-c2nn(C)c(=O)c3ccccc23)ccc1C (stereo unspecified)	Nrf2 inh inconclusive
CCOC(=O)N1CCN(C2CCCN(C(=O)c3cccc(Cl)c3)C2)CC1 (stereo unspecified)	none
CCC1CCC(NC(=O)Nc2cccc(OC)c2)CC1 (stereo unspecified)	Nrf2 inh inconclusive
Cc1ccc(N2C(=O)CCSC23C(=O)N(Cc2ccccc2)c2ccccc23)cc1F (stereo unspecified)	TGFb SMAD3 inh inconclusive (no result: ATXN viability, ATXN2 expr inh)
COc1ccccc1CN1C[C@@H]2C[C@@H](c3[nH]c4c(C)cccc4c3C)N3CCC[C@@]23C1=O	TGFb SMAD3 inh inconclusive, Nrf2 inh inconclusive (no result: ATXN2 expr inh)
CCN(CC(=O)NC1CCS(=O)(=O)C1)Cc1nc2c(Br)cc(Br)cc2c(=O)[nH]1 (stereo unspecified)	none
C/C(=N\N=C(N)N)c1cc(Cl)ccc1Cl	TGFb SMAD3 inh inconclusive, Nrf2 inh 16µM, A549 tox inconclusive (no result: ATXN2 expr inh)
COc1ccccc1OC(C)C(=O)Nc1nc(-c2ccc(S(=O)(=O)N3CCOCC3)cc2)cs1 (stereo unspecified)	ATXN viability inconclusive, A549 tox inconclusive
O=C(CCl)N1CCN2C(=O)c3ccccc3C12c1ccc(Cl)cc1 (stereo unspecified)	TGFb SMAD3 inh inconclusive, ATXN2 expr inh inconclusive (no result: ATXN viability)
CCN(CC)c1ccc(NC(=O)C2CCCN(S(=O)(=O)c3cnc[nH]3)C2)c(C)c1 (stereo unspecified)	Nrf2 inh 23µM
Nc1c(Cl)cc(N=Nc2ccccc2)cc1Cl	ATXN viability inconclusive, TGFb SMAD3 inh inconclusive, Nrf2 inh inconclusive
O=C(CCN=C1NS(=O)(=O)c2ccccc21)NCc1ccccc1F	none
CCCCCc1ccc(OCCC[n+]2ccccc2)c(CCCCC)c1	ATXN viability inconclusive, TGFb SMAD3 inh inconclusive, ATXN2 expr inh inconclusive, Nrf2 inh 13µM, A549 tox inconclusive
